High-throughput results (PubChem)
Rows were chosen to be rich in hits. Some 8.2% of all compounds tested hit in one or more screens of this group.
SW480 rerep: induces DNA re-replication in SW480 colon adenocarcinoma cells; SW480 DNA re-replication, Hoechst DNA content imaging, 48 h; Potency, µM (doses to about 46.1 µM), usual class: activators; actives 1.8% (n = 340,000); further: nearly all actives have a fitted effect of over 55% in size
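Cells (250 per well) received 23 nL compound or DMSO by pin tool and were kept 48 hr at 37 C, 5% CO2. Nuclei were then stained with Hoechst for 40 min and scanned for DNA content.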
KB-3-1 tox: kills parental KB-3-1 adenocarcinoma cells; Potency, µM (titrated, usually from 46.1 µM), most hits filed as cytotoxic; KB-3-1 viability, CellTiter-Glo ATP luminescence, 72 h; actives 1.4% (n = 400,000); further: nearly all actives have a fitted effect of over 60% in size
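Using CellTiter-Glo luminescence, growth of non-resistant KB-3-1 adenocarcinoma cells is assessed 72 h after pin-tool compound addition at 37 °C. Normalized responses across the concentration series yield fitted curves.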
KB-V1 cytotox: KB-V1 MDR subline cytotoxicity; KB-V1 MDR cells viability, CellTiter-Glo, 72 h; Potency, µM (top dose mostly 46.1 µM), hits mostly cytotoxic; actives 3.4% (n = 400,000); AID 1347076; further: nearly all actives have a fitted effect of over 60% in size
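Readout: CellTiter-Glo luminescence, 10 min after addition. Cells: KB-V1 MDR subline, 72 h at 37 degrees C with compound. Analysis: corrected, normalized data fitted to concentration-effect curves.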
ELG1 repair inh: inhibitors of ELG1-dependent DNA repair in HEK293T cells; AID 504467; actives 2.3% (n = 330,000); Potency, µM (series often up to 46.1 µM), actives largely listed as inhibitors; HEK293T ELG1-luciferase reporter, luminescence, 16 h; DNA damage induced by 5-fluorouridine; further: nearly all actives have a fitted effect of over 55% in size
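Step one: seed 2,000 cells per well. Step two: pin-transfer compound or DMSO alongside 5-fluorouridine. Step three: incubate 16 hr, 37 °C, 5% CO2. Step four: add ONE-Glo, wait 30 min, read luminescence.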
MCF10A rereplic: inducers of DNA re-replication in MCF 10A breast cells; MCF 10A DNA re-replication, Hoechst nuclear intensity, 48 h; actives 2.9% (n = 350,000); Potency, µM (titrated, usually from 46.1 µM), actives largely listed as activators; further: nearly all actives have a fitted effect of over 50% in size
Of the large screens only hits and unclear results are named; the others gave an inactive call. The call rests on the fitted dose curve; in most records, active means well fitted curve in the direction sought with a large enough effect; inconclusive means small, poorly fitted or top-dose-only effect, or another doubt; inactive means no such curve, though single readings can be large; an effect the other way counts as inactive or inconclusive.

N#Cc1c(NCCN)nc(NCc2ccccc2)c2c1CCN(Cc1ccccc1)C2	SW480 rerep 21µM, ELG1 repair inh 13µM, MCF10A rereplic inconclusive
COc1ccc(CC(=O)OCC(=O)c2ccc(F)cc2)cc1	ELG1 repair inh inconclusive
NC(=O)c1ccsc1NC(=O)c1ccc([N+](=O)[O-])o1	SW480 rerep inconclusive, KB-3-1 tox inconclusive, KB-V1 cytotox inconclusive, MCF10A rereplic 3.7µM
CN1CCN(c2nc3c(=O)[nH]c(N)nc3n2C2OC(CO)C(O)C2O)CC1 (centres undefined)	none (no result: SW480 rerep, ELG1 repair inh, MCF10A rereplic)
Cc1ccc(C)c(OCCC(=O)OCC(=O)Nc2ccc(Cl)cn2)c1	SW480 rerep 18µM
O=C(Nc1ccc(Cl)cc1)c1nc[nH]c1C(=O)NCc1ccccc1	KB-3-1 tox inconclusive, KB-V1 cytotox 16µM, MCF10A rereplic inconclusive
O=C(O)CSc1nnc2c(n1)[nH]c1ccccc12	none
CCOc1cc(-c2ccccc2)nc2c1CN(S(=O)(=O)c1ccc(C)cc1)C(c1cccc(Cl)c1)C2 (centres undefined)	KB-V1 cytotox inconclusive (no result: SW480 rerep, ELG1 repair inh, MCF10A rereplic)
CCOC(=O)c1cnc2c(-c3ccccc3)cnn2c1C	ELG1 repair inh inconclusive
CCC(C)(C)n1nnnc1C(c1cc2ccc(C)cc2[nH]c1=O)N(Cc1cccnc1)Cc1ccco1 (centres undefined)	SW480 rerep inconclusive, KB-V1 cytotox 20.6µM, MCF10A rereplic inconclusive
O=C1CCCN1c1ccc(S(=O)(=O)NCCc2ccc(Cl)cc2)cc1	KB-V1 cytotox 18µM
Cc1nn(CC(=O)NCCc2ccc(Cl)cc2)c(=O)c2cc3cc(F)ccc3n12	none (no result: SW480 rerep, ELG1 repair inh, MCF10A rereplic)
Cc1ccc(S(=O)(=O)N2CCOCC2)cc1C(=O)NC(C)CCc1ccccc1 (centres undefined)	none
CCOc1ccccc1OCC(=O)N/N=C(\C)Cc1ccc(OC)cc1	SW480 rerep 8.2µM, KB-3-1 tox inconclusive, KB-V1 cytotox inconclusive, MCF10A rereplic inconclusive
CN(CC(=O)Nc1ccc(Cl)cc1)c1ccc(S(=O)(=O)N2CCCCC2)cc1[N+](=O)[O-]	KB-3-1 tox inconclusive, KB-V1 cytotox 16.4µM, ELG1 repair inh 18.4µM
O=C(Oc1c(Cl)cc(Cl)c2cccnc12)c1ccco1	SW480 rerep inconclusive, KB-3-1 tox inconclusive, KB-V1 cytotox 2.06µM, ELG1 repair inh inconclusive, MCF10A rereplic 20.6µM
NC(=O)c1sc2nc(N3CCOCC3)c3c(c2c1N)CCCC3	KB-V1 cytotox inconclusive, ELG1 repair inh inconclusive, MCF10A rereplic inconclusive
COc1ccc(N/C=C(\C=C\C#N)S(=O)(=O)c2ccccc2)cc1	SW480 rerep inconclusive, MCF10A rereplic 3.66µM
CC1=C(C(=O)Nc2nc3ccccc3s2)C(c2ccco2)C(C#N)=C(SCC(=O)NC2CCCCC2)N1 (centres undefined)	SW480 rerep 18µM, ELG1 repair inh inconclusive, MCF10A rereplic 15µM
CCC(CC)C(=O)c1c[nH]c(C(=O)NN)c1	SW480 rerep inconclusive, MCF10A rereplic 10µM
CSc1nc(NCc2ccco2)c2ccccc2n1	KB-3-1 tox inconclusive, KB-V1 cytotox 12µM
N#Cc1c(NC(=O)CSc2ncc(-c3ccccc3)n2CC2CCCO2)sc2c1CCCC2 (centres undefined)	KB-3-1 tox inconclusive, KB-V1 cytotox 3.3µM, MCF10A rereplic inconclusive
COc1ccc(CCN(C(=O)c2ccccc2)C2=CC3CCC(C2)N3C)cc1OC (centres undefined)	none (no result: SW480 rerep, KB-3-1 tox, KB-V1 cytotox, MCF10A rereplic)
c1ccc(-c2csc3ncnc(NCCN4CCOCC4)c23)cc1	KB-V1 cytotox inconclusive, ELG1 repair inh 16µM, MCF10A rereplic inconclusive
CCOC(=O)C1=C(CC)Nc2ccccc2N=C1NC(=O)c1ccc(C)c(S(=O)(=O)N2CCOCC2)c1	KB-V1 cytotox inconclusive, ELG1 repair inh inconclusive
NCC(=O)NCC(=O)NC[C@H]1O[C@@H](n2cnc3c(N)ncnc32)[C@H](O)[C@@H]1O	ELG1 repair inh inconclusive
CCS(=O)(=O)Nc1ccc(C2=NN(C(=O)c3ccccc3)C(c3cccs3)C2)cc1 (centres undefined)	ELG1 repair inh 16µM, MCF10A rereplic inconclusive
Cc1cc(NC(=O)COC(=O)CCS(=O)(=O)c2ccc(C)c(C)c2)no1	none
CCN1CCN(C2=C(NS(=O)(=O)c3ccc(Br)cc3)C(=O)c3ccccc3C2=O)CC1	KB-3-1 tox inconclusive, KB-V1 cytotox inconclusive
O=C(Nc1ccccc1Cl)N1CCN(c2ccc3nnc(-c4ccccc4)n3n2)CC1	ELG1 repair inh 13µM
OC(COCC(F)(F)C(F)(F)C(F)(F)C(F)F)Cn1c2ccc(Cl)cc2c2cc(Cl)ccc21 (centres undefined)	SW480 rerep inconclusive, KB-3-1 tox inconclusive, KB-V1 cytotox 18µM
Cn1c(N)c(C(=O)COC(=O)/C=C/c2ccccc2)c(=O)n(C)c1=O	none
COc1cc(/C=C/C(=O)c2c(O)cc(C)oc2=O)cc(OC)c1O	KB-3-1 tox inconclusive, KB-V1 cytotox inconclusive, ELG1 repair inh inconclusive
N#Cc1ccc(-c2nc3ccc(Br)cc3c(=O)n2O)cc1	KB-3-1 tox inconclusive, ELG1 repair inh 9.2µM
CCC(C)(C(=O)NC1CCCCC1)N(Cc1cccs1)C(=O)Cc1cccs1 (centres undefined)	KB-V1 cytotox 13µM
COc1ccccc1N1CCN(C(=O)c2oc3ccccc3c2NC(=O)C(C)Oc2ccccc2)CC1 (centres undefined)	KB-3-1 tox inconclusive (no result: SW480 rerep, ELG1 repair inh, MCF10A rereplic)
CCN(CC)C(=O)CSc1nc(N)c(C#N)c(-c2cccs2)c1C#N	KB-V1 cytotox inconclusive, ELG1 repair inh inconclusive
COc1ccc(N2CCN(C(=O)c3ccc(NS(=O)(=O)c4cccc(F)c4)cc3)CC2)cc1	KB-3-1 tox inconclusive
CCn1cc(C(=O)NCc2cccc(F)c2)c(=O)c2cc(F)c(N3CCN(C(=O)c4ccco4)CC3)cc21	KB-3-1 tox inconclusive, KB-V1 cytotox inconclusive, ELG1 repair inh 13µM, MCF10A rereplic inconclusive
Cc1ccc(-c2cc(C(=O)NCc3ccccn3)c3ccccc3n2)cc1C	SW480 rerep inconclusive, KB-3-1 tox inconclusive, KB-V1 cytotox 14.6µM, ELG1 repair inh inconclusive, MCF10A rereplic 5.8µM
Cc1cc(C)nc(NC(=O)CSc2nc3ccccc3o2)n1	ELG1 repair inh inconclusive
CS(=O)(=O)c1ccc(C(=O)OCC(=O)Nc2cc(C(F)(F)F)ccc2Cl)cc1[N+](=O)[O-]	KB-3-1 tox inconclusive (no result: SW480 rerep, ELG1 repair inh, MCF10A rereplic)
Cc1ccc(Oc2ccccc2NC(=O)CSCC(=O)Nc2cc(C)on2)cc1	KB-3-1 tox inconclusive, KB-V1 cytotox 4.61µM, MCF10A rereplic inconclusive
COc1ccccc1C(=O)NC(=O)COC(=O)C1CC1C (centres undefined)	none
Cc1ccccc1CNC(=O)CCC(=O)N1CC2CCCN2c2ccccc21 (centres undefined)	none (no result: SW480 rerep, ELG1 repair inh, MCF10A rereplic)
N#Cc1c(N)nc(SCc2ccncc2)c(C#N)c1-c1cccs1	SW480 rerep inconclusive, ELG1 repair inh 5.2µM, MCF10A rereplic inconclusive
CCn1cc(S(=O)(=O)c2ccc(Cl)cc2)c(=O)c2cc(OC)ccc21	KB-V1 cytotox 14.6µM
COc1cc(-c2noc(C)c2-c2ccc(N(C)C)nc2)cc(OC)c1OC	SW480 rerep 0.29µM, KB-3-1 tox 0.0065µM, KB-V1 cytotox 0.21µM, MCF10A rereplic inconclusive
CC1CCN(c2ccc(NC(=O)c3cccnc3Cl)cc2)CC1	none
Cc1ccc(NC(=O)c2sc3ncnc(N(C)C4CCCCC4)c3c2C)cc1	none (no result: SW480 rerep, ELG1 repair inh, MCF10A rereplic)
O=C(/C=C/c1ccc([N+](=O)[O-])cc1)OCC(=O)N1CCOCC1	MCF10A rereplic 18.4µM (no result: KB-3-1 tox, KB-V1 cytotox)
CCC(=O)N1Cc2cc(C(=O)Nc3nccs3)nc(-c3cccc(-c4ccccc4OC)c3)c2[C@@H]1CCO	KB-V1 cytotox 23µM (no result: SW480 rerep, ELG1 repair inh, MCF10A rereplic)
